Rows were chosen to be rich in hits. Some 3.4% of all compounds tested hit in one or more screens of this group.
TEAD-YAP inh: TEAD-YAP interaction inhibition. HEK-TIYL cells, TEAD-Gal4/YAP UAS-luciferase luminescence. inhibition, % at 9.12 µM. 640,000 tested, 1.4% active. AID 1259422; in the data active = inhibition above about 32%;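 note: 0% = median of test compound wells and 100% = reference inhibitor wells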
FBW7 activator: activators of human E3 ligase FBW7; Q969H0; AlphaScreen FBW7–phospho-cyclin E peptide binding, activator screen; normalized activity (activation), % at 26.1 µM; 650,000 tested, 0.13% active; in the data active = normalized activity above about 1.9%;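 note: purified mutant Fbw7 with reduced substrate affinity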
MITF inh: human MITF inhibition, primary screen. AlphaScreen MITF homodimerization, bead proximity signal. O75030. 650,000 tested, 0.91% active. inhibition, % at 2.6 µM; in the data active = inhibition above about 50%;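 note: 0% = vehicle wells with protein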
GPR151 activ: activates the human receptor GPR151; PathHunter beta-arrestin GPR151 cells, luminescence; activation, % at 11.2 µM; 650,000 tested, 1% active; AID 1508602; in the data active = activation above about 4.9%;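 note: 0% = median of compound wells and 100% = cells with positive control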
Target sequence (Q8TDV0 whole entry, looked up): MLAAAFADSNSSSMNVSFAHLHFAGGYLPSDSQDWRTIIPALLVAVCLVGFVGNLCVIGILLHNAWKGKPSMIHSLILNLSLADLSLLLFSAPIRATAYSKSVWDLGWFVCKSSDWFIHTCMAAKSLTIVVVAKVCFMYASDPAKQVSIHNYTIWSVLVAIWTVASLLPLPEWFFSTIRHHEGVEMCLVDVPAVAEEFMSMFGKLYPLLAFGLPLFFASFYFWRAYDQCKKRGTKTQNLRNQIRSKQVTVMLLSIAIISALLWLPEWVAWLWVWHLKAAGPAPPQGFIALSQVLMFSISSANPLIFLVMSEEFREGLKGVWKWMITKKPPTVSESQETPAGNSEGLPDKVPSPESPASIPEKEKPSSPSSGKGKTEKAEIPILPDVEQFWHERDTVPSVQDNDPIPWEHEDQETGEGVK
* hit, by the source's call.

SMILES | TEAD-YAP inh | FBW7 activator | MITF inh | GPR151 activ
CNC(=O)c1ccccc1Nc1cc(NC(=O)Cc2ccccc2OC)ncc1C(F)(F)F | 82.6* | 0.1 | 18.4 | -1.5
COc1cccc(/C=N/NC(=O)c2cc3ccccc3cc2O)c1O | 53.1* | 0.0 | 24.1 | -6.1
C=CCn1c(O)c(C=NCCCC)c(=O)[nH]c1=S | -3.3 | 0.1 | 19.1 | 0.2
c1ccc2c(Nc3nc(NC4CC4)c4ncn(C5CCCCC5)c4n3)nccc2c1 | -4.7 | -0.1 | 13.8 | 3.1
COC(=O)c1c(C)oc2ccc(NS(=O)(=O)c3ccc(C)cc3C)cc12 | 46.2* | -0.1 | -1.9 | 4.1
Cc1c(C(=O)NC2=NCCS2)oc2ccccc12 | 38.2* | -0.1 | -24.8 | -6.3
Brc1cccc(-c2nc(-c3ccccn3)no2)c1 | 72.7* | -0.1 | -23.1 | -9.2
CCOC(=O)C1=C(c2ccccc2)N=c2s/c(=C\c3cc(C)n(-c4ccc(F)cc4)c3C)c(=O)n2C1c1cccc(OC)c1OC (configuration not stated) | 4.5 | 1.1 | 5.5 | -0.9
CCC(C)C(=O)Nc1ccc(-c2nc3ccccc3o2)cc1 (configuration not stated) | 37.8* | -0.1 | -6.8 | -2.8
O=C1/C(=C\c2cccs2)CC2CC1C/C(=C/c1cccs1)C2=O | 1.6 | 0.1 | 24.0 | -1.9
O=C(Cc1ccc(F)cc1)Nc1cc(Nc2ccccc2CO)c(C(F)(F)F)cn1 | 61.6* | 0.1 | 2.9 | -1.5
Cc1ccc(C(=O)n2cnnc2N)c(Cl)c1 | -0.3 | 0.1 | 16.5 | 1.8
COc1ccc(Cc2noc(-c3ccc([N+](=O)[O-])o3)n2)cc1OC | 66.7* | -0.1 | 21.5 | 0.0
CN(C)c1ccc(N2C(=O)CSC2=S)cc1 | 5.6 | -0.5 | 53.5* | 0.2
COC(=O)c1c(C)oc2ccc(NS(=O)(=O)c3cc(C)ccc3C)cc12 | 30.8 | -0.1 | -4.1 | 1.3
CCc1ccc(C2=CC(c3ccc(OC)c(OC)c3OC)n3ncnc3N2)cc1 (configuration not stated) | 47.2* | -0.1 | 5.0 | -0.1
Cc1nc2c(C)cccn2c1C(=O)NC(c1ccccc1)C(F)(F)F (configuration not stated) | 10.4 | 0.3 | 2.3 | -0.4
CCOc1cc(C#N)c(NC(=O)c2ccco2)cc1OCC | 52.1* | 0.1 | 1.9 | -0.2
O=C(O)c1cc(NC(=O)c2ccc(Br)o2)cc(C(=O)O)c1 | 9.4 | -0.1 | 9.0 | 3.0
CCCC(=O)NC(c1ccc(Cl)cc1Cl)c1ccc2cccnc2c1O (configuration not stated) | 63.0* | -0.8 | 25.9 | -0.8
CCOC(=O)c1ccc(NC(=O)CN2C(=O)CC(C)(C)S(=O)(=O)c3ccccc32)cc1 | 21.5 | 5.2* | 4.8 | -0.8
CN(Cc1ccccc1)C(=O)CCC1CCN(C(=O)CN2CCOC2=O)CC1 | -16.9 | 0.1 | 3.6 | -0.5
Oc1ccc(/C=N/NC(=S)Nc2cccnc2)cc1 | 64.9* | 0.2 | 12.1 | -0.7
CC(C)n1cnc2c(NC3CCN(Cc4ccccc4)CC3)nc(-c3cccc(N)c3)nc21 | 90.0* | -0.2 | 10.5 | 1.6
Cc1ncn(-c2ccc(Nc3nccc(-c4ccc(C#N)c(N5CCC(O)CC5)c4)n3)cc2)n1 | 69.5* | 0.2 | 31.2 | 0.1
SMILES | TEAD-YAP inh | FBW7 activator | MITF inh | GPR151 activ
COc1ccc(CC(=O)Nc2c3c(nn2-c2ccc(F)cc2)CSC3)cc1OC | 16.2 | 0.0 | -2.7 | 2.2
COc1ccc(CCNc2cc(N3CCN(S(C)(=O)=O)CC3)ccc2[N+](=O)[O-])cc1OC | 60.3* | 0.0 | 17.7 | 1.9
Cc1ccc(Cl)cc1NC(=O)C(=O)NCc1ccncc1 | -2.5 | 0.1 | 13.2 | 2.2
CCC(=O)N1CCc2cc(S(=O)(=O)N(C)CCC#N)ccc21 | -4.4 | 0.5 | 16.9 | -0.1
C=CCN(CC=C)CCOc1ccccc1OC(C)C | -5.1 | -0.1 | 35.1 | 2.1
Nn1cnn2c(SCC(=O)Nc3ccc([N+](=O)[O-])cc3)nnc12 | 0.4 | -0.3 | 5.4 | 0.3
